Reference: PubChem BioAssay (NCI)
This is part of a sample that, as a whole, favours compounds with a hit. Of some 79,000 tested, about 15% had one in any assay. Active and inactive are the calls of the source. Rule as the data show it: active = growth inhibition above about 70%; inactive = the rest.

Legend:
[1] = NCI Yeast Anticancer Drug Screen. Data for the rad52 strain (AID 147);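 also: 0% = growth of vehicle-treated control cultures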; conditions: S. cerevisiae rad52 mutant growth inhibition, hits give high values
In short: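 Inhibition of yeast growth, referenced to vehicle controls, was the measured output for a strain with defective DNA damage repair.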

[2] = NCI Yeast Anticancer Drug Screen. Data for the wt1 strain (AID 149);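 also: 0% = growth of vehicle-treated wt1 cultures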; conditions: S. cerevisiae wt1 strain (SPY 50644) growth inhibition, hits give high values
In short: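 Yeast wt1 strain exposed to compounds; growth inhibition measured relative to vehicle-treated controls.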

[3] = NCI Yeast Anticancer Drug Screen. Data for the rad50EPP+ strain (AID 151);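 also: 0% = growth of vehicle-treated control cultures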; conditions: S. cerevisiae rad50 mutant strain, hits give high values
In short: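 Genetically defined yeast (rad50EPP+, DNA damage repair alteration) is grown with compound, and inhibition of growth is expressed relative to vehicle-treated controls.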

[4] = NCI Yeast Anticancer Drug Screen. Data for the rad50 strain (AID 155);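 also: 0% = growth of vehicle-only cultures of the same strain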; conditions: S. cerevisiae rad50 strain growth inhibition, hits give high values
In short: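 Yeast carrying a defined DNA repair defect were exposed to test compounds, and growth was compared with vehicle-treated controls to give percent inhibition.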

[5] = NCI Yeast Anticancer Drug Screen. Data for the mec2-1 strain (AID 157); conditions: S. cerevisiae mec2-1 strain, hits give high values
In short: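 Each compound was tested on mec2-1 yeast, a strain altered in DNA damage repair or cell cycle control. Growth inhibition is reported relative to vehicle.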

[6] = NCI Yeast Anticancer Drug Screen. Data for the rad14 strain (AID 159);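 also: 0% = growth of vehicle-treated control cultures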; conditions: S. cerevisiae rad14 strain growth inhibition, hits give high values
In short: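 Yeast cells carrying a defined DNA-repair defect were exposed to compounds, and growth inhibition was calculated relative to vehicle-treated control cultures.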

[7] = NCI Yeast Anticancer Drug Screen. Data for the sgs1 mgt1 strain (AID 161);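 also: 0% = growth of cultures given vehicle only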; conditions: S. cerevisiae sgs1 mgt1 strain, hits give high values
In short: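 Read-out: growth inhibition vs vehicle controls. Cells: mutant yeast strain deficient in DNA damage repair.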

[8] = NCI Yeast Anticancer Drug Screen. Data for the CLN2oe strain (AID 163);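 also: 0% = growth of vehicle-only control cultures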; conditions: S. cerevisiae CLN2oe strain, hits give high values
In short: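 First, the altered yeast strain was treated with each compound; second, its growth was measured; finally, inhibition was derived by comparison with vehicle controls.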

[9] = NCI Yeast Anticancer Drug Screen. Data for the cln2 rad14 strain (AID 165);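 also: 0% = growth equal to vehicle treated cultures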; conditions: S. cerevisiae cln2 rad14 strain, hits give high values
In short: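 Test compounds were added to cln2 rad14 yeast cultures; inhibition of growth was then determined by comparison with vehicle treatment.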

[10] = NCI Yeast Anticancer Drug Screen. Data for the bub3 strain (AID 167); conditions: S. cerevisiae bub3 mutant strain, hits give high values
In short: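 Compounds were applied to a genetically altered yeast strain carrying a cell-cycle control defect. Growth inhibition was scored against vehicle-treated controls.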

[11] = NCI Yeast Anticancer Drug Screen. Data for the wt2 strain (AID 169);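 also: 0% = growth of vehicle-treated yeast cultures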; conditions: S. cerevisiae wt2 strain growth inhibition, hits give high values
In short: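 The panel's yeast strains carry defined changes in DNA repair or cell cycle genes. Each strain is grown with compound, and growth loss is scored relative to vehicle.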

[12] = NCI Yeast Anticancer Drug Screen. Data for the mlh1 strain (AID 171);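 also: 0% = growth of vehicle-treated control cultures of the same strain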; conditions: S. cerevisiae mlh1 strain growth inhibition, hits give high values
In short: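 Inhibition values reflect reduced yeast growth in the presence of compound, referenced to vehicle controls, using a strain chosen for its alteration in DNA repair or cell cycle control.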

[13] = NCI Yeast Anticancer Drug Screen. Data for the mlh1 rad18 strain (AID 175); conditions: S. cerevisiae mlh1 rad18 strain growth inhibition, hits give high values
In short: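 Inhibition values reflect reduced growth of mutant yeast versus vehicle-treated controls following compound exposure; the mutations affect DNA damage repair.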

[14] = NCI Yeast Anticancer Drug Screen. Data for the rad18 strain (AID 177); conditions: S. cerevisiae rad18 mutant growth inhibition, hits give high values
In short: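 Steps: expose repair-mutant yeast to compound; measure growth; express as inhibition relative to vehicle control.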

[15] = NCI Yeast Anticancer Drug Screen. Data for the sgs1 strain (AID 173);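 also: 0% = growth of vehicle-only control cultures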; conditions: S. cerevisiae sgs1 mutant, hits give high values
In short: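 Vehicle-treated cultures served as reference for growth inhibition of a yeast strain altered in DNA damage repair or cell cycle control after compound exposure.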

[16] = at 5.0 µM (retest, dose inferred, filed as 0.5)
[17] = at 50.0 µM (retest, dose inferred, filed as 5.0)

Measured: growth inhibition

O=[N+]([O-])c1cccc2nc3ccccc3c(NCCc3cccc[n+]3[O-])c12
inactive: [1]; at 1.2 µM 15% | [1]; at 3.7 µM 47% | [2]; at 1.2 µM 0% | [2]; at 3.7 µM 1% | [2]; at 11.0 µM 11% | [2]; at 33.0 µM 27% | [3]; at 1.2 µM 21% | [3]; at 3.7 µM 43% | [4]; at 1.2 µM 10% | [4]; at 3.7 µM 30% | [4]; at 11.0 µM 68% | [5]; at 1.2 µM 2% | [5]; at 3.7 µM 18% | [5]; [16] 25% | [5]; at 11.0 µM 62% | [6]; at 1.2 µM 12% | [6]; at 3.7 µM 37% | [8]; at 1.2 µM -11% | [8]; at 3.7 µM -12% | [8]; at 11.0 µM 6% | [8]; at 33.0 µM 35% | [10]; at 1.2 µM -12% | [10]; at 3.7 µM -13% | [10]; [16] 3% | [10]; at 11.0 µM -11% | [10]; at 33.0 µM 17% | [10]; at 50.0 µM 53.2% | [10]; at 100.0 µM 65% | [11]; at 1.2 µM 1% | [11]; at 3.7 µM 3% | [11]; at 11.0 µM 14% | [11]; at 33.0 µM 35% | [12]; at 1.2 µM 0% | [12]; at 3.7 µM 3% | [12]; at 11.0 µM 20% | [12]; at 33.0 µM 50%
active: [1]; at 11.0 µM 81% | [1]; at 33.0 µM 92% | [1]; at 100.0 µM 97% | [2]; at 100.0 µM 70% | [3]; at 11.0 µM 72% | [3]; at 33.0 µM 82% | [3]; at 100.0 µM 90% | [4]; [16] 70% | [4]; at 33.0 µM 88% | [4]; [17] 96% | [4]; at 50.0 µM 87.5% | [4]; at 100.0 µM 94% | [5]; at 33.0 µM 95% | [5]; [17] 98% | [5]; at 50.0 µM 83.2% | [5]; at 100.0 µM 98% | [6]; at 11.0 µM 89% | [6]; at 33.0 µM 97% | [6]; at 100.0 µM 99% | [7]; [16] 91% | [7]; [17] 97% | [7]; at 50.0 µM 91.8% | [8]; at 100.0 µM 86% | [9]; [16] 85% | [9]; [17] 99% | [9]; at 50.0 µM 95.2% | [10]; [17] 83% | [11]; at 100.0 µM 79% | [12]; at 100.0 µM 89% | [13]; [16] 88% | [13]; [17] 98% | [13]; at 50.0 µM 93.8% | [14]; at 1.2 µM 92% | [14]; at 3.7 µM 94% | [14]; at 11.0 µM 94% | [14]; at 33.0 µM 96% | [14]; at 100.0 µM 96%

COC(=O)CSc1nnc(CSc2ccc(Cl)cc2)n1-c1ccccc1
active: [10]; [17] 75% | [10]; at 50.0 µM 74.5%
inactive: [1]; at 1.2 µM 1% | [1]; at 3.7 µM 3% | [1]; at 11.0 µM 5% | [1]; at 33.0 µM 12% | [1]; at 100.0 µM 5% | [2]; at 1.2 µM -1% | [2]; at 3.7 µM -2% | [2]; at 11.0 µM -3% | [2]; at 33.0 µM 0% | [2]; at 100.0 µM 2% | [3]; at 1.2 µM -2% | [3]; at 3.7 µM 0% | [3]; at 11.0 µM -2% | [3]; at 33.0 µM -5% | [3]; at 100.0 µM -11% | [4]; at 1.2 µM 2% | [4]; at 3.7 µM 4% | [4]; [16] -16% | [4]; at 11.0 µM 9% | [4]; at 33.0 µM 15% | [4]; [17] 15% | [4]; at 50.0 µM 6.25% | [4]; at 100.0 µM 12% | [5]; at 1.2 µM -3% | [5]; at 3.7 µM -1% | [5]; [16] -9% | [5]; at 11.0 µM 3% | [5]; at 33.0 µM 10% | [5]; [17] 18% | [5]; at 50.0 µM 16.9% | [5]; at 100.0 µM 12% | [6]; at 1.2 µM 0% | [6]; at 3.7 µM 2% | [6]; at 11.0 µM 10% | [6]; at 33.0 µM 15% | [6]; at 100.0 µM 13% | [7]; [16] -11% | [7]; [17] 68% | [7]; at 50.0 µM 58.5% | [8]; at 1.2 µM -2% | [8]; at 3.7 µM 6% | [8]; at 11.0 µM 14% | [8]; at 33.0 µM 19% | [8]; at 100.0 µM 19% | [9]; [16] -6% | [9]; [17] 43% | [9]; at 50.0 µM 44% | [10]; at 1.2 µM -1% | [10]; at 3.7 µM 6% | [10]; [16] 7% | [10]; at 11.0 µM 22% | [10]; at 33.0 µM 46% | [10]; at 100.0 µM 57% | [12]; at 1.2 µM -1% | [12]; at 3.7 µM -1% | [12]; at 11.0 µM 2% | [12]; at 33.0 µM 9% | [12]; at 100.0 µM 14% | [15]; at 1.2 µM -2% | [15]; at 3.7 µM -3% | [15]; at 11.0 µM 2% | [15]; at 33.0 µM 13% | [15]; at 100.0 µM 15% | [13]; [16] -11% | [13]; [17] 32% | [13]; at 50.0 µM 7% | [14]; at 1.2 µM -1% | [14]; at 3.7 µM 2% | [14]; at 11.0 µM 4% | [14]; at 33.0 µM 8% | [14]; at 100.0 µM 9%
